Assay results: PubChem BioAssay (NCATS)
Where “and” joins values, the source holds several entries; their conditions need not be identical. Identical values can stand only once. Records with an inconclusive call do not appear. Calls of active or inactive are those of the source. The call rests on the fitted dose curve; in most records, active means well fitted curve in the direction sought with a large enough effect; inconclusive means small, poorly fitted or top-dose-only effect, or another doubt; inactive means no such curve, though single readings can be large; an effect the other way counts as inactive or inconclusive.

Key:
[1] = target: Cellular tumor antigen p53 (Homo sapiens) (UniProt P04637); test: Primary qHTS for small molecule compounds that upregulate eGFP-tagged delta133p53alpha (in N-terminal) cells. (AID 2060322); settings: NCI-H358 eGFP-delta133p53alpha fluorescence, 24 h; activation: active compounds read high;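 further: 0% = DMSO vehicle and 100% = reference activator; nearly all actives have a fitted effect of over 75% in size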
Sequence of Cellular tumor antigen p53 (Homo sapiens) (P04637 whole entry, looked up): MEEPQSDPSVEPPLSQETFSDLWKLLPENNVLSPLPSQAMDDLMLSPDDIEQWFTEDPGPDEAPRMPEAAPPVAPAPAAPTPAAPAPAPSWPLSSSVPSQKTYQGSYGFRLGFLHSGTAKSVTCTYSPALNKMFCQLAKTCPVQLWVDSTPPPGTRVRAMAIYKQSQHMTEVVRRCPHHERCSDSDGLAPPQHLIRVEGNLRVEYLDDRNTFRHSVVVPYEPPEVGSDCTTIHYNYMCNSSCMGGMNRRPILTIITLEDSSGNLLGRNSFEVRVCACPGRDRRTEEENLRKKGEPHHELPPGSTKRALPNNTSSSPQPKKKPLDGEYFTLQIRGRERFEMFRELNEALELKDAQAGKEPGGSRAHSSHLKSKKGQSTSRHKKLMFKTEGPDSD
How it was run: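 NCI-H358 cells pre-induced 24 h with 10 ng/ml doxycycline to express N-terminal eGFP-delta133p53alpha, then dosed 24 h at 37C without doxycycline; fixed, Hoechst-stained, GFP intensity by laser scanning cytometry, normalized to DMSO (0%) and 57.5 uM 5-azacytidine (100%).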

[2] = target: Aldehyde dehydrogenase, mitochondrial (Homo sapiens) (UniProt P05091); test: qHTS for Inhibitors of the Aldehyde Dehydrogenase Family (ALDH2) Primary screen (AID 2061308); settings: ALDH2 enzyme inhibition qHTS, 1536-well; series mostly up to 56 µM;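 further: plate controls were vehicle for no effect and reference inhibitor for full effect; nearly all actives have a fitted effect of over 55% in size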
[3] = target: Retinaldehyde dehydrogenase 3 (Homo sapiens) (UniProt P47895); test: qHTS for Inhibitors of the Aldehyde Dehydrogenase Family (ALDH1A3) Primary screen (AID 2061315); settings: ALDH inhibition qHTS; series mostly up to 56 µM;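 further: plate controls were DMSO vehicle for no effect and reference inhibitor for full effect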

CC(=O)/C=C/C1(O)C(C)(C)CC(O)CC1(C)O (stereo unspecified)
inactive: activation [1] 12.2% | Potency [2] | Potency [3]

C[C@@H]1O[C@@H](O[C@H]2[C@H](OC(=O)[C@]34CCC(C)(C)C[C@H]3C3=CCC5[C@@]6(C)CC[C@H](O[C@@H]7O[C@H](C(=O)O)[C@@H](O)[C@H](O)[C@H]7O[C@@H]7O[C@H](CO)[C@H](O)[C@H](O)[C@H]7O)[C@@](C)(C=O)C6CC[C@@]5(C)[C@]3(C)C[C@H]4O)O[C@H](C)[C@H](O[C@@H]3O[C@H](C)[C@H](O)[C@H](O)[C@H]3O)[C@@H]2O)[C@H](O)[C@H](O)[C@H]1O[C@@H]1OC[C@@H](O)[C@H](O[C@@H]2O[C@H](CO)[C@@H](O)[C@H](O)[C@H]2O)[C@H]1O (stereo partly specified)
inactive: activation [1] -6.87% | activity change, negative = inhibition [2] -7.78% [at 11.2 µM] | activity change, negative = inhibition [3] -11.5% [at 11.2 µM]

c1ccc(Cc2ncc3c(n2)CCNCC3)cc1
inactive: activation [1] 7% | Potency [2] | Potency [3]

C=C(C)C1CC(O)C(C)C12CC(O)C1(C)OC1C2O (stereo unspecified)
inactive: activation [1] 19.1% | Potency [2] | Potency [3]

O=C(CCCN1CC=C(n2c(=O)[nH]c3ccccc32)CC1)c1ccc(F)cc1
inactive: activation [1] 17.5% and 4.33% | Potency [2] | Potency [3]

O=C(N[C@@H]1CCCc2c1cnn2-c1ccc(F)cc1F)c1ccccn1
inactive: activation [1] 12.3% | Potency [2] | Potency [3]

C=CCc1ccc(O[C@@H]2O[C@H](CO)[C@@H](O)[C@H](O)[C@H]2O)c(O[C@@H]2O[C@H](CO)[C@@H](O)[C@H](O)[C@H]2O)c1
inactive: activation [1] -13.7% | Potency [2] | Potency [3]
